Records with an inconclusive call do not appear. Calls of active or inactive are those of the source. Unless noted, the call rests on the fitted dose curve; in most records, active means well fitted cell-killing curve with a large enough effect; inconclusive means small, poorly fitted or top-dose-only effect, or effect the other way; inactive means no such curve, though single readings can be large or run the other way.

Assay [1] in a line: Quantitative High-Throughput drug screen in 47 multiple myeloma cell lines against the NCATS MIPE library collection: KMS28BM_JCRB cell viability assay (AID 1919874). Further: nearly all actives have a fitted effect of over 35% in size. In outline:
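Viability after 48 h drug exposure was measured as ATP-dependent luminescence. Cells, 500 per well, sat at 37 °C under 5% CO2; DMSO wells set 100%, media-only wells 0%.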

The nature of assay [2]: qHTS for identification of novel therapeutic agents for treatment of microphthalmiaassociated transcription factor (MiT) renal cell carcinoma (RCC) (AID 1963991; calls by dose curve). As to conditions: CellTiter-Glo, 48 h; for z-score: stronger effect = lower value; for Potency: active = Z-AUC below -0.8 in all three lines. In outline:
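Viability of three TFE3-fusion renal carcinoma lines measured by CellTiter-Glo after 48 h treatment with each of 1912 compounds at 11 concentrations. Responses scaled between DMSO (100%) and empty wells (0%) before curve fitting.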

The mark [3] stands for this setting: TFE3-RCC UOK109 viability, measured here: UOK109 Z-AUC.
[4] abbreviates: TFE3-RCC viability, measured here: UOK124 Z-AUC.
Setting [5] is: TFE3-RCC viability, measured here: UOK145 Z-AUC.
Potency means the concentration at half of the fitted maximal effect.

On to `CC(=O)N[C@H]1[C@@H]([C@H](O)[C@H](O)CO)OC(C(=O)O)=C[C@@H]1N=C(N)N`, for which the Potency result in assay [1] is “inactive”. The z-score in assay [2] (setting [3]) is 0.312; in assay [2] (setting [4]), 0.639; in assay [2] (setting [5]) it was 0.195.
The corresponding values for `C[C@H]1O[C@H](O[C@H]2[C@H](O)[C@@H](O)[C@@H](O[C@H]3[C@H](O)[C@@H](O)C(O)O[C@H]3CO)O[C@H]2CO)[C@H](O)[C@@H](O)[C@H]1N[C@H]1C=C(CO)[C@@H](O)[C@H](O)[C@@H]1O` (stereo not given in full) are “inactive”, 0.975, 0.169 and 1.64.
The corresponding values for `CCC[C@H]1C[C@H](C(=O)N[C@@H]([C@@H]2O[C@@H](SC)[C@@H](O)[C@@H](O)[C@@H]2O)[C@H](C)Cl)N(C)C1` are “inactive”, 0.606, 0.328 and -0.0561.
The corresponding values for `CC(=O)NC(CS)C(=O)O` (stereo not given) are “inactive”, 0.609, 0.0619 and 0.159.
As to `CCc1cnn2c(NCc3ccc[n+]([O-])c3)cc(N3CCCC[C@@H]3CCO)nc12`, the Potency was 29.6 nM (active) in assay [1] and 59 nM (active) in assay [2] (TFE3-RCC UOK109 viability). Besides, the z-score in assay [2] (setting [3]) is -2.34; in assay [2] (setting [4]), -1.76; in assay [2] (setting [5]), -1.93.
The corresponding values for `CS[C@H]1SC[C@@H]2C(=O)N(C)[C@H](C(C)C)C(=O)OC[C@H](NC(=O)c3cnc4ccccc4n3)C(=O)N[C@H](C)C(=O)N(C)[C@@H]1C(=O)N(C)[C@H](C(C)C)C(=O)OC[C@H](NC(=O)c1cnc3ccccc3n1)C(=O)N[C@H](C)C(=O)N2C` are 1.7 nM (active), 8.33 nM (active), -2.31, -3.01 and -2.26.
For `CC(C)N(CC[C@H](c1ccccc1)c1cc(CO)ccc1O)C(C)C`, the Potency in assay [1] was 1050 nM (active). The z-score is 0.828 in assay [2] (setting [3]), 0.666 in assay [2] (setting [4]) and 0.832 in assay [2] (setting [5]).
The corresponding values for `C[N+]1(C)[C@@H]2C[C@@H](OC(=O)C(O)(c3cccs3)c3cccs3)C[C@H]1[C@@H]1O[C@@H]12` are “inactive”, 0.526, 0.59 and 0.677.
For `CC[C@H]1OC(=O)[C@H](C)[C@@H](O[C@H]2C[C@@](C)(OC)[C@@H](O)[C@H](C)O2)[C@H](C)[C@@H](O[C@@H]2O[C@@H](C)C[C@H](N(C)C)[C@@H]2O)[C@](C)(O)C[C@@H](C)C(=O)[C@H](C)[C@@H](O)[C@]1(C)O`, in that order: “inactive”, 0.677, 0.444 and 0.443.
Consider `O=C1NC(=O)C(=Cc2ccc3nccc(-c4ccncc4)c3c2)S1`, for which the Potency in assay [1] is 372 nM (active); in assay [2] (TFE3-RCC UOK109 viability) it was 833 nM (active). Moreover, the figures for the z-score in assay [2] (setting [3]), in assay [2] (setting [4]) and in assay [2] (setting [5]) were -1.04, -1.39 and -1.83, respectively.
Regarding `O=C(O)C=Cc1ccc(Cn2ccnc2)cc1`, the Potency entry in assay [1] was “inactive”. The z-score in assay [2] (setting [3]) was 0.607; in assay [2] (setting [4]), 0.722; in assay [2] (setting [5]), 0.686.
For `C[C@]12CCC(=O)C=C1[C@@H]1CC1[C@H]1[C@H]3[C@@H]4C[C@H]4[C@@]4(CCC(=O)O4)[C@@]3(C)CC[C@H]12` (stereo not given in full), in that order: 11800 nM (active), 0.661, 0.572 and -2.84.
The corresponding values for `O=C(O)[C@H](CC(=O)N1C[C@@H]2CCCC[C@H]2C1)Cc1ccccc1` are “inactive”, 0.946, 0.446 and 0.344.
The corresponding values for `CN(N=O)C(=O)N[C@H]1C(O)OC(CO)[C@@H](O)[C@H]1O` (stereo not given in full) are “inactive”, 0.19, 0.37 and -0.505.
In the case of `NC(=O)c1ncn([C@@H]2O[C@H](CO)[C@@H](O)[C@@H]2O)c1N`, the Potency entry in assay [1] is “inactive”. Besides, the results for the z-score in assay [2] (setting [3]), in assay [2] (setting [4]) and in assay [2] (setting [5]) were 0.684, 0.695 and 0.605, respectively.
The corresponding values for `CN[C@H](CC(C)C)C(=O)N[C@H]1C(=O)N[C@@H](CC(N)=O)C(=O)N[C@@H]2C(=O)N[C@H]3C(=O)N[C@H](C(=O)N[C@H](C(=O)O)c4cc(O)cc(O)c4-c4cc3ccc4O)[C@H](O)c3ccc(c(Cl)c3)Oc3cc2cc(c3O[C@@H]2O[C@H](CO)[C@@H](O)[C@H](O)[C@@H]2O[C@H]2C[C@](C)(N)[C@H](O)[C@H](C)O2)Oc2ccc(cc2Cl)[C@H]1O` are “inactive”, 0.508, 0.868 and 0.133.
The corresponding values for `CON=C(C(=O)N[C@@H]1C(=O)N2C(C(=O)O)=C(Cn3ccc(=N)n3CCO)CS[C@H]12)c1csc(N)n1` are “inactive”, 1.44, 0.0348 and 0.881.
For `OC[C@@H](O)[C@@H](O)[C@H](O)[C@@H](O)CO`, in that order: “inactive”, 0.602, 0.356 and 0.716.

The values are drawn from PubChem BioAssay (NCATS).
